HT1080NT lethal – kills 2HG-producing HT-1080-NT fibrosarcoma cells; HT-1080-NT fibrosarcoma viability, CellTiter-Glo ATP luminescence, 48 h; Potency, µM (titrated, usually from 46.1 µM), for inactives: top-dose activity, negative = less viability, actives largely listed as cytotoxic; actives 1.6% (n = 360,000); AID 686970;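 further: NT is the 2HG producing partner of a matched IDH1 knockdown line; 0% = DMSO-treated cells and -100% = media-only wells without cells; nearly all actives have a fitted effect of over 55% in size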
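Read-out is CellTiter-Glo luminescence after 10 minutes at room temperature, following 48 hours' compound treatment of HT-1080-NT cells (750 cells/well, RPMI, 5% FBS, 37 degrees C).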
KB-3-1 tox – kills parental KB-3-1 adenocarcinoma cells; KB-3-1 viability, CellTiter-Glo ATP luminescence, 72 h; AID 1347075; Potency, µM (highest dose often 46.1 µM), hits mostly cytotoxic; actives 1.4% (n = 400,000); further: on the % scale 0 is the no-effect control and ±100 the full control effect; nearly all actives have a fitted effect of over 60% in size
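Viability of parental KB-3-1 cells, measured by CellTiter-Glo luminescence, followed a 72 h incubation at 37 °C with pinned compounds in phenol-red-free DMEM containing 10% FBS.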
MCF10A rereplic – inducers of DNA re-replication in MCF 10A breast cells. MCF 10A DNA re-replication, Hoechst nuclear intensity, 48 h. actives 2.9% (n = 350,000). Potency, µM (series often up to 46.1 µM), for the others: at the top dose activity, positive = re-replication, usual class: activators; further: % of control where 0% means no effect; nearly all actives have a fitted effect of over 50% in size
SW480 rereplic – inducers of DNA re-replication in SW480 colon cancer cells; SW480 DNA re-replication, Hoechst DNA content imaging, 48 h; Potency, µM (titrated, usually from 46.1 µM), for the others: top-dose re-replication activation, usual class: activators; actives 1.8% (n = 340,000); AID 624297; further: % of control where 0% means no effect; nearly all actives have a fitted effect of over 55% in size
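Image-based read-out: total Hoechst fluorescence of nuclei (405 nm excitation, 500-530 nm emission), with hits raising the fraction of high-intensity nuclei. SW480 colon cells incubated 48 hr with compounds at 37 C.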
HT1080 IDH1KD tx – kills HT-1080 cells with IDH1 knockdown; HT-1080 IDH1 knockdown viability, ATP luminescence, 48 h; Potency, µM (titrated, usually from 46.1 µM), for the others: top-dose activity, negative = toxicity, hits mostly cytotoxic; actives 2% (n = 360,000); AID 686971;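 further: 0% = DMSO wells and -100% = cell-free medium wells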
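After a 2 h attachment period, IDH1KD HT-1080 cells took pin-transferred compound for 48 h at 37 °C; ATP-based luminescence after 10 min room-temperature reagent incubation reported viability.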
KB-V1 MDR tox – KB-V1 MDR subline cytotoxicity; Potency, µM (highest dose often 46.1 µM), hits mostly cytotoxic; KB-V1 MDR cells viability, CellTiter-Glo, 72 h; actives 3.4% (n = 400,000); AID 1347076; further: on the % scale 0 is the no-effect control and ±100 the full control effect; nearly all actives have a fitted effect of over 60% in size
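Readout: CellTiter-Glo luminescence, 10 min after addition. Cells: KB-V1 MDR subline, 72 h at 37 degrees C with compound. Analysis: corrected, normalized data fitted to concentration-effect curves.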
* = called active by the depositor; [ ] = another dose, or the depositor's remark. An excerpt weighted towards active compounds, which were near 8% of everything screened. The call rests on the fitted dose curve; in most records, active means well fitted curve in the direction sought with a large enough effect; inconclusive means small, poorly fitted or top-dose-only effect, or another doubt; inactive means no such curve, though single readings can be large; an effect the other way counts as inactive or inconclusive. Potency means the concentration at half of the fitted maximal effect.

`O=S(=O)(c1ccc(F)cc1)N(CCO)CC(O)Cn1c2ccccc2c2ccccc21` (stereo not given) gave HT1080NT lethal inconclusive, KB-3-1 tox inactive, MCF10A rereplic 12%, SW480 rereplic 0%, HT1080 IDH1KD tx 18µM* and KB-V1 MDR tox 23µM*.
COc1cc2c(NC3CCN(C)CC3)nc(N3CCCN(C)CC3)nc2cc1OCCCN1CCOCC1 was read as KB-3-1 tox inconclusive and KB-V1 MDR tox inactive.
`O=C1CCCC2=C1C1(CCCC1)N=C(Nc1nc3ccccc3n1Cc1ccccc1)N2` gave KB-3-1 tox inactive and KB-V1 MDR tox inactive.
`CCc1ccc2oc(C(=O)NCc3ccccc3)cc(=O)c2c1` gave KB-3-1 tox inactive and KB-V1 MDR tox inactive.
CC(=O)Oc1c(Cl)cc(N(C(C)=O)S(=O)(=O)c2ccccc2)c2ccccc12 was read as HT1080NT lethal inconclusive, KB-3-1 tox inconclusive, MCF10A rereplic inconclusive, SW480 rereplic 6.5µM*, HT1080 IDH1KD tx inconclusive and KB-V1 MDR tox inconclusive.
For COC(=O)Cc1cn(-c2ncc(C(F)(F)F)cc2Cl)c2ccccc12 the results were HT1080NT lethal -3%, KB-3-1 tox inactive, MCF10A rereplic 11%, SW480 rereplic -1%, HT1080 IDH1KD tx 0%[9.24 µM] and KB-V1 MDR tox inactive.
For NC(=O)C1CCN(C(=O)c2cc(-c3ccc(Cl)s3)nc3ccccc23)CC1 the results were HT1080NT lethal -19%, KB-3-1 tox inactive, MCF10A rereplic inconclusive, SW480 rereplic 18µM*, HT1080 IDH1KD tx -23% and KB-V1 MDR tox inactive.
For COc1ccc(Br)cc1CNC(=O)c1cc2ccccn2n1 the results were KB-3-1 tox inactive and KB-V1 MDR tox inactive.
Screening COc1cc(OC)c(C(=O)OCC(=O)N2CCN(S(=O)(=O)c3ccc(C)cc3C)CC2)cc1OC returned HT1080NT lethal 13%, KB-3-1 tox inactive, MCF10A rereplic 0%, SW480 rereplic 3%, HT1080 IDH1KD tx 0% and KB-V1 MDR tox 16µM*.
For Cc1ccc(S(=O)(=O)n2nc(-c3ccccc3)nc2NCc2ccc(Cl)cc2)cc1 the results were KB-3-1 tox inactive and KB-V1 MDR tox inconclusive.
Screening COc1ccc(NC(=O)Nc2nccs2)cc1 returned HT1080NT lethal inconclusive, KB-3-1 tox inconclusive, MCF10A rereplic inconclusive, SW480 rereplic 12µM*, HT1080 IDH1KD tx inconclusive and KB-V1 MDR tox 7.3µM*.
`COc1cc(OC)c(OC)cc1CNC(=O)c1cc(S(=O)(=O)N2CCOCC2)ccc1F` gave HT1080NT lethal -4%, KB-3-1 tox inactive, MCF10A rereplic -1%, SW480 rereplic inconclusive, HT1080 IDH1KD tx -2% and KB-V1 MDR tox inconclusive.
For CCOc1ccc(S(=O)(=O)/N=C(/Nc2ccc(C)c(S(=O)(=O)N3CCOCC3)c2)c2ccccc2)cc1 the results were HT1080NT lethal -3%, KB-3-1 tox inactive, MCF10A rereplic 5%, SW480 rereplic 1%, HT1080 IDH1KD tx 0% and KB-V1 MDR tox 9.2µM*.
C/C(=N\Nc1nc2ccccc2c(=O)n1O)c1ccco1 was read as HT1080NT lethal -3%, KB-3-1 tox 21µM*, MCF10A rereplic 1%, SW480 rereplic 7%, HT1080 IDH1KD tx -26% and KB-V1 MDR tox 15µM*.
CC(C)[C@H](NC(=O)OC(C)(C)C)c1nnc(S(=O)(=O)Cc2c(F)cccc2Cl)o1 was read as HT1080NT lethal 6.3µM*, KB-3-1 tox inactive, MCF10A rereplic 9.2µM*, SW480 rereplic 20%, HT1080 IDH1KD tx 4µM* and KB-V1 MDR tox inconclusive.
Screening Cc1cccc2c(/C=C/c3ccc(N(C)C)cc3)ccnc12 returned KB-3-1 tox inactive and KB-V1 MDR tox inactive.

Screening data deposited in PubChem BioAssay by National Center for Advancing Translational Sciences (NCATS).
